Laboratory results: PubChem BioAssay AID1347076 (National Center for Advancing Translational Sciences (NCATS), 2019)
The whole screen tested about 400,000 compounds, of which about 13,000 (3.2%) were called active. About 18% were inconclusive and are not listed. Calls follow the shape of the dose curve; as a rule, active = well fitted cell-killing curve with a large enough effect; inconclusive = small, poorly fitted or top-dose-only effect, or effect the other way; inactive = flat fitted curve, though single readings scatter. What follows is part of a selection rich in actives, with near analogues and random picks from the rest. Where a call stands in place of a potency, no number is given.
Potency is read from the fitted curve at half-maximal effect.

Assay: qHTS assay for MDR1-selective chemotherapeutics: Primary screen using the drug-selected MDR subline cells KB-V1; also: nearly all actives have a fitted effect of over 60% in size
Conditions: KB-V1 MDR cells viability, CellTiter-Glo, 72 h; series mostly up to 46.1 µM
Procedure, shortened: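 qHTS viability screen in drug-selected KB-V1 MDR cells: 72 h compound treatment at 37 degrees C, ATP luminescence end point.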
For `CC(=O)N1CCCc2cc(S(=O)(=O)N3CCCC(C(=O)NCc4ccc(Cl)cc4)C3)ccc21` (centres undefined), the Potency was “inactive”. For `CC(=O)Nc1cccc(-c2cc3nc(NCc4cccnc4)n(C)c(=O)c3s2)c1`, the Potency was “inactive”. In the case of `COC(=O)C[C@H]1C[C@@H]2c3cc(NC(=O)Nc4ccccc4)ccc3O[C@@H]2[C@@H](CO)O1`, the Potency is reported as “inactive”. In the case of `Cc1ccccc1CN1C(=O)CSCC1(C)C(=O)Nc1c(C)cccc1C` (centres undefined), the Potency is reported as “inactive”. With `Cc1ccc(C)c(C(O)c2ncc(-c3cccc4ccccc34)[nH]2)c1` (centres undefined) the Potency was “inactive”. In the case of `Cn1nc(C(F)(F)F)c(C(=O)Nc2cccc(C(F)(F)F)c2)c1SCc1ccc(Cl)cc1`, the Potency is reported as 18.4 µM (active). For `CCCC(=O)Nc1cc(OCC)c(NC(=O)NC2CCCCC2)cc1OCC`, the Potency was “inactive”. For `O=C(Nc1ccc(NC(=O)c2cccs2)cc1)c1ccc2ccccc2c1`, the Potency was “inactive”. For `COc1ccc(-c2[nH]nc(-c3ccccc3)c2-c2nc3ccccc3[nH]2)cc1`, the Potency was “inactive”. For `Cc1ccccc1OS(=O)(=O)c1cccc([N+](=O)[O-])c1`, the Potency was “inactive”. In the case of `Cc1cc(C)c2cc(CN(Cc3nnnn3Cc3ccc(F)cc3)C3CCCC3)c(=O)[nH]c2c1`, the Potency is reported as “inactive”. With `CCOC(=O)C1CCCN(C(=O)c2cccc(S(=O)(=O)N3CCOCC3)c2)C1` (centres undefined) the Potency was “inactive”. With `CC1(C(=O)NS(=O)(=O)c2cccs2)CCN1C(=O)Cc1ccc(-c2ccccc2)cc1` (centres undefined) the Potency was “inactive”. With `Cc1ccc(CSc2ccc(S(=O)(=O)N3CCCCC3)cn2)cc1` the Potency was “inactive”. With `CCc1nc2ccc(C(=O)N3CCC(O)(Cc4ccccc4)CC3)cn2c1N(C)C(=O)Cc1ccccc1` the Potency was “inactive”. For `COc1ccc(NC(=O)N2CCCC(C(=O)Nc3ccccc3OC)C2)cc1` (centres undefined), the Potency was “inactive”. In the case of `CCCCNC(=O)OC1CC2CC1[C@H]1CCCCN1C2=O` (some centres undefined), the Potency is reported as “inactive”. In the case of `CCC(=O)N1CCCC1(C)C(=O)Nc1ccc2c(c1)CCN2C(C)=O` (centres undefined), the Potency is reported as “inactive”. For `CCN(CCCNC(=O)c1c(C)oc2ncn(CC(C)C)c(=O)c12)Cc1ccccc1`, the Potency was “inactive”. In the case of `O=C(CSc1ccc(-c2ccco2)nn1)Nc1cccc(F)c1`, the Potency is reported as 10.3 µM (active). For `C[C@@H]1CN([C@@H](C)CO)S(=O)(=O)c2ccc(-c3ccc(C(=O)N(C)C)cc3)cc2O[C@@H]1CN(C)Cc1ccccc1C(=O)O`, the Potency was “inactive”. For `CC(C)CC(COCc1ccc(Cl)cc1)N1CCN(C(=O)c2ccc(C(F)(F)F)cc2)CCC1=O` (centres undefined), the Potency was 20.6 µM (active). For `COC(=O)[C@@]1(Cc2ccc(OC)cc2)[C@H]2c3cc(C(=O)N4CCCC4)n(Cc4ccc(OC(F)(F)F)cc4)c3C[C@H]2CN1C(=O)c1ccccc1`, the Potency was 20.6 µM (active). With `Cc1ccc(C(=O)c2coc3ccc(O)c(CN(C)C)c23)cc1` the Potency was “inactive”. For `Cc1ccc(S(=O)(=O)N2CCOCC2)cc1C(=O)NCc1ccc(F)cc1`, the Potency was “inactive”. In the case of `Cc1ccc(F)cc1NC(=O)CCSc1nc(-c2ccco2)cc(C(F)(F)F)n1`, the Potency is reported as “inactive”. With `Cc1ccc(S(=O)(=O)Nc2nc(C)cc(-n3nc(C)cc3C)n2)cc1` the Potency was “inactive”. In the case of `CCN1CCN(c2ccc([N+](=O)[O-])cc2C(=O)c2ccc(Cl)cc2)CC1`, the Potency is reported as 23.1 µM (active). For `CCCCCC(=O)N1C[C@H](O)[C@@H](n2cc(COC(=O)c3ccccc3)nn2)C[C@@H]1c1ccc(C)cc1`, the Potency was “inactive”. For `Cc1cn([C@H]2C[C@H](O)[C@@H](CNC(=O)[C@H](N)Cc3cccnc3)O2)c(=O)[nH]c1=O`, the Potency was “inactive”. With `CN(C)S(=O)(=O)c1cccc(NC(=O)Cc2ccsc2)c1` the Potency was “inactive”. In the case of `CC1=C(C(=O)N2CCOCC2)CC(CC(=O)NCCN2CCOCC2)C(=O)N1CCC1=CCCCC1` (centres undefined), the Potency is reported as “inactive”. With `CC(=O)c1ccc(NC(=O)CCc2nc(-c3ccc(C)cc3)no2)cc1` the Potency was “inactive”. With `Brc1ccc(-c2noc(-c3ccccc3)n2)o1` the Potency was “inactive”. With `CC1=C(C(=O)N(C)C)CC(CC(=O)NCCc2ccccn2)C(=O)N1CCC1=CCCCC1` (centres undefined) the Potency was “inactive”. With `CCOC(=O)c1ccccc1NC(=O)c1nn(-c2ccc(OC)c(Cl)c2)c(=O)c2c1c1ccccc1n2C` the Potency was “inactive”. In the case of `CSc1ccccc1C(=O)NCc1ccccc1`, the Potency is reported as “inactive”. In the case of `COC(=O)c1ccc(NC(=O)c2cc(Cl)ccc2OC)cc1`, the Potency is reported as “inactive”. With `O=C(OCc1ccc(Br)cc1)c1cccc(-c2nnc(-c3ccccc3)o2)c1` the Potency was 9.2 µM (active). With `CC(C)[C@H](NC(=O)c1ccccc1F)C(=O)Nc1cccc(S(=O)(=O)N2CCOCC2)c1` the Potency was “inactive”. For `Nc1nc2ncccn2c1-c1ccccc1`, the Potency was “inactive”. In the case of `Cc1ccc(-c2nc(-c3cccnc3)sc2CC(=O)Nc2ccc(C)c(Cl)c2)cc1`, the Potency is reported as 8.2 µM (active). With `CC(C)N1C(=O)c2ccccc2NC(=O)C1C(=O)NCc1cccs1` (centres undefined) the Potency was “inactive”. With `Cc1ccc(CNC(=O)Nc2nnc([C@H]3C[C@H](O)[C@@H](CO)O3)s2)cc1` the Potency was “inactive”. In the case of `Cc1ccc(CNC(=O)CN2CCN(Cc3ccc(Cl)cc3)C2=O)cc1`, the Potency is reported as “inactive”. For `O=C(NCC(F)(F)F)c1ccc(S(=O)(=O)NCCc2ccc3c(c2)OCCO3)cc1`, the Potency was “inactive”. With `COC(=O)c1c(NC(=O)CSc2nncs2)sc2c1CCCCC2` the Potency was 23.1 µM (active). For `COc1cc(OC)c2c(-c3cccc(-c4cccc(N)c4)c3)cc(=O)oc2c1`, the Potency was 7.31 µM (active). With `CCOc1ncccc1C(=O)Nc1ccc2c(c1)OCCO2` the Potency was “inactive”. In the case of `COc1ccc(CCNC(=O)C2CCCN(Cc3nc(-c4cccc(Cl)c4)oc3C)C2)cc1OC` (centres undefined), the Potency is reported as 5.8 µM (active). For `Cn1c(CNC(=O)C(C)(C)C)nc2ccccc21`, the Potency was “inactive”. In the case of `CC1=C(C(=O)N2CCOCC2)CC(CC(=O)NCCCN(C)C)C(=O)N1Cc1ccc(C(C)(C)C)cc1` (centres undefined), the Potency is reported as “inactive”. In the case of `Cc1cccc(C(=O)OCC(=O)Nc2sc3c(c2C#N)CCC3)c1`, the Potency is reported as “inactive”. In the case of `O=C(CSc1nc2ccccc2c(=O)n1CCCO)NC1CC1`, the Potency is reported as “inactive”. In the case of `Cc1cc(Cl)ccc1NC(=O)Cc1ccc(NC(=O)N2CCCCc3ccccc32)cc1`, the Potency is reported as “inactive”. For `CC(C)(C)c1ccc(S(=O)(=O)NC(=O)C2(C)CCN2C(=O)CC2CC2)cc1` (centres undefined), the Potency was “inactive”. In the case of `Cc1ccc(-c2noc(CCC(=O)Nc3ccccc3N3CCN(C)CC3)n2)cc1`, the Potency is reported as 20.6 µM (active). With `COc1ccc(CNC(=O)[C@H](Cc2c[nH]c3ccccc23)NC(C)=O)cc1OC` the Potency was “inactive”. For `CC(=O)c1ccc(NC(=O)c2cc(-c3cccs3)on2)cc1`, the Potency was “inactive”. In the case of `COc1ccc(S(=O)(=O)N2CCN(CC(=O)N3CCNC3=O)CC2)cc1OC`, the Potency is reported as “inactive”. For `Cc1ccc(S(=O)(=O)N(C)C)cc1NC(=O)COC(=O)/C=C/c1cccs1`, the Potency was “inactive”. With `Cc1ccccc1OCCOc1ccc([N+](=O)[O-])cc1/C=N/n1cnnc1` the Potency was 8.2 µM (active). With `Cc1c(Cl)cccc1NC(=O)C1CCCN(C(=O)c2cnn(-c3ccccc3)c2-n2cccc2)C1` (centres undefined) the Potency was “inactive”. In the case of `Cc1ccc(Oc2cc(NC(=O)CCCn3nc(C)c([N+](=O)[O-])c3C)cc([N+](=O)[O-])c2)cc1`, the Potency is reported as 10.3 µM (active).
